# Measured values from PubChem BioAssay (NCATS).
# “And” between values parts separate entries of the source, which are not always exact repeats. Equal entries are not always repeated. Unmarked numbers belong to inactive results. Records with an inconclusive call do not appear. Where a call stands in place of a potency, no number is given. The source made the active and inactive calls. Calls follow the shape of the dose curve; as a rule, active = well fitted curve in the direction sought with a large enough effect; inconclusive = small, poorly fitted or top-dose-only effect, or another doubt; inactive = no such curve, though single readings can be large; an effect the other way counts as inactive or inconclusive.
# Columns and labels:
# [1] = Primary qHTS for inhibitors of nuclear receptor binding SET domain protein 2 (NSD2) in an RCH-ACV wild type WT cells (2C) (AID 1645877); also: nearly all actives have a fitted effect of over 70% in size; also: potency is read from the fitted curve at half-maximal effect
# [2] = target: Glutathione peroxidase 1 (Homo sapiens) (UniProt P07203); experiment: Primary qHTS Assay for Inhibitors of Recombinant Selenoprotein Glutathione Peroxidase 1 (GPX1) (AID 1845191); also: nearly all actives have a fitted effect of over 65% in size
# Sequence of Glutathione peroxidase 1 (Homo sapiens) (P07203 whole entry, looked up): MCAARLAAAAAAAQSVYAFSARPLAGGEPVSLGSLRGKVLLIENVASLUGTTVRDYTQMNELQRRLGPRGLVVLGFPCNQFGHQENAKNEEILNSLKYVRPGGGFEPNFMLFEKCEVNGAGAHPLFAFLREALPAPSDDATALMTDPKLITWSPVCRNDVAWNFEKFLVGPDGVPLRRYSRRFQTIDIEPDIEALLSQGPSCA
# Summary of the method: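 GR-coupled assay: compounds preincubated 30 min at room temperature with GPX1, then reaction started with CHP; final 10 nM GPX1, 1 mM GSH, 0.5 mM CHP, 0.5 mM NADPH, 100 nM GR, 0.01% BSA, pH 7.5 Tris buffer. NADPH fluorescence (340/450 nm) read at 0 and 15 min.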
# [3] = target: Phospholipid hydroperoxide glutathione peroxidase GPX4 (Homo sapiens) (UniProt P36969); experiment: Primary qHTS Assay for Inhibitors of Recombinant Selenoprotein Glutathione Peroxidase 4 (GPX4) (AID 1845192); also: nearly all actives have a fitted effect of over 65% in size
# Sequence of Phospholipid hydroperoxide glutathione peroxidase GPX4 (Homo sapiens) (P36969 whole entry, looked up): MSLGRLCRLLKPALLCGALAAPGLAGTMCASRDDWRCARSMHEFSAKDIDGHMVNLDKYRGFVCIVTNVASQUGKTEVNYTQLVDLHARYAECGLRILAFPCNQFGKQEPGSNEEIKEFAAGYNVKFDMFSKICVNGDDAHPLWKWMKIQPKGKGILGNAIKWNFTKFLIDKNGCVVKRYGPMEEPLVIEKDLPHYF
# Summary of the method: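 GR-coupled assay: recombinant GPX4 preincubated 30 min with compound at room temperature; final 200 nM GPX4, 1 mM GSH, 0.5 mM cumene hydroperoxide, 0.5 mM NADPH, 100 nM GR, 0.01% BSA, pH 7.5 Tris. NADPH fluorescence (340/450 nm) read at 0 and 15 min.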
# [4] = target: Luciferin 4-monooxygenase (Photinus pyralis) (UniProt P08659); experiment: Primary firefly luciferase (FLuc) qHTS assay for identification of artifact compounds. (AID 1845220); also: nearly all actives have a fitted effect of over 60% in size
# Summary of the method: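 D-luciferin and ATP (10 uM each, final) in Tris acetate buffer pH 7.6 were incubated with compounds for 15 min at room temperature. The reaction was started with 10 nM Photinus pyralis luciferase and luminescence read after 5 min. Percent inhibition was fitted to a 4-parameter Hill equation.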
# [5] = Primary fluorescence-based thiol-reactive (MSTI) qHTS assay for identification of artifact compounds. (AID 1845221); also: nearly all actives have a fitted effect of over 65% in size; also: potency is read from the fitted curve at half-maximal effect;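 as to activity change, negative = thiol reactive: series mostly up to about 54 µM; thiol-reactive compounds lower the probe fluorescence signal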
# Summary of the method: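 Reactivity toward the thiol probe MSTI (4 uM) is scored by fluorescence at Ex/Em 525/598 nm after 1 h at room temperature. Acetyl-MSTI and MSTI define the activity scale.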
# [6] = system: Nanoluciferase (engineered Oplophorus gracilirostris luciferase); experiment: Primary Nanoluciferase (NLuc) qHTS assay for identification of artifact compounds. (AID 1845222); also: series mostly up to about 54 µM
# Summary of the method: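 Diluted conditioned medium from NLuc-expressing S16 cells treated with compounds for 15 min at room temperature, then Nano-Glo substrate added; luminescence read after 5 min. Percent inhibition versus no-enzyme and DMSO controls fitted to 4-parameter Hill equation.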
# [7] = Primary redox qHTS assay for identification of artifact compounds. (AID 1845223)
# Summary of the method: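 Amplex Red (25 uM) and HRP (250 mU/mL) in HBSS, with compounds for 15 min, then 250 uM DTT for 30 min, room temperature, dark. Fluorescence 525/598 nm read; normalized to DMSO and 10 uM DA3003; Hill fit.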
SMILES,Potency [1],Potency [2],Potency [3],Potency [4],Potency [5],Potency [6],Potency [7],"activity change, negative = cell killing [1]",outcome [4],"activity change, negative = thiol reactive [5]","activity, negative = inhibition [6]",redox activity (% of DA3003) [7]
CCOCc1cc(OC)c(-c2ccc(C[C@H](NC(=O)c3c(F)cccc3F)C(=O)O)cc2)c(OC)c1,inactive,inactive,inactive,inactive,inactive,inactive,inactive,–,–,–,–,–
C=C[C@@](C)(O)CC/C=C(\C)C(=O)O[C@@H]1[C@@H]2O[C@]2(C)[C@H]2[C@H](O[C@@H]3O[C@H](CO)[C@@H](O)[C@H](O)[C@H]3O)OC=C[C@@]12O,inactive,inactive,inactive,inactive,inactive,inactive,inactive,–,–,–,–,–
C=C(C(=O)O)[C@H]1C[C@]2(C)[C@@H](O)CC[C@]23O[C@H]1C[C@@H]3C,inactive,inactive,inactive,inactive,29900 nM (active),inactive,inactive,–,–,–,–,–
COc1ccc(Cl)c(Nc2nc3ccccc3nc2NS(=O)(=O)c2cccc(NC(=O)C(C)(C)N)c2)c1,4.09 µM (active) and 8.33 µM (active),inactive,inactive,inactive,inactive,inactive,inactive,–,–,–,–,–
Cn1c(=O)n(-c2ccc(C(C)(C)C#N)cc2)c2c3cc(C#Cc4cccnc4)ccc3ncc21,14.2 nM (active),inactive,inactive,inactive,inactive,inactive,inactive,–,–,–,–,–
CCCCNc1ncc2c(-c3ccc(F)cc3)nn(CC3CCC(N)CC3)c2n1 (stereo not given),1620 nM (active),inactive,inactive,inactive,inactive,inactive,inactive,–,–,–,–,–
CCCOC(c1cc2nccc(C(=O)O)c2[nH]1)c1ccccc1Cl (stereo not given),inactive,inactive,inactive,inactive,inactive,inactive,inactive,–,–,–,–,–
CC(C)c1ccc(CO)cc1O[C@@H]1O[C@H](CO)[C@@H](O)[C@H](O)[C@H]1O,inactive,inactive,inactive,inactive,13100 nM (active),inactive,inactive,–,–,–,–,–
C[C@H]1[C@H](O)O[C@@H]2O[C@@]3(C)CC[C@H]4[C@H](C)CC[C@@H]1[C@@]24OO3,833 nM (active),inactive,inactive,inactive,inactive,inactive,inactive,–,–,–,–,–
C/C=C(\C)C(=O)OCC1OC(OC2OC(COC(=O)/C(C)=C/C)C(OC3OC(CO)C(OC(=O)/C(C)=C/C)C(OC(=O)/C(C)=C/C)C3O)C(O)C2O)C(O)C(O)C1OC1OC(CO)C(OC(=O)/C(C)=C/C)C(OC(=O)/C(C)=C/C)C1O (stereo not given),–,inactive,inactive,–,–,–,–,-15.3% [at 9.23 µM],inactive [at 11.6 µM],7.54% [at 11.5 µM],0% [at 11.6 µM],2.12% [at 11.5 µM]
C/C=C1\[C@H](O[C@@H]2O[C@H](CO)[C@@H](O)[C@H](O)[C@H]2O)OC=C(C(=O)OC)[C@H]1CC(=O)O,inactive,inactive,inactive,inactive,inactive,inactive,inactive,–,–,–,–,–
CC1CCC2(OC1)OC1CC3C4CC=C5CC(O)CC(O[C@@H]6OC[C@@H](O)[C@H](O)[C@H]6O)C5(C)C4CCC3(C)C1(O)C2C (stereo not given in full),inactive,inactive,inactive,inactive,inactive,inactive,inactive,–,–,–,–,–
CC1=C2C[C@H]3O[C@@]3(C)CCC3O[C@@]3(C)C[C@@]2(O)OC1=O (stereo not given in full),inactive,inactive,inactive,inactive,inactive,inactive,inactive,–,–,–,–,–
CC(=O)OC1C[C@]2(C)C(O)CC(C)=C[C@H](OC(=O)c3ccc(O)cc3)C2[C@]1(O)C(C)C (stereo not given in full),inactive,inactive,inactive,inactive,inactive,inactive,inactive,–,–,–,–,–
O=C(O)[C@@H]1C[C@H]2C[C@@H](CCc3nn[nH]n3)CC[C@H]2CN1,inactive,inactive,inactive,inactive,inactive,inactive,inactive,–,–,–,–,–
